Experimental data reported in article PMC5540273 (PLoS ONE, 2017).
Like-named read-outs stand apart in the source and are kept apart here.

Tests used:
EPHA2 = details: concentration: 1 μM, replicates: in singlicate; n = 1
EPHA3 = details: concentration: 1 μM, replicates: in singlicate; n = 1
EPHA4 = details: concentration: 1 μM, replicates: in singlicate; n = 1
EPHA5 = details: concentration: 1 μM, replicates: in singlicate; n = 1
EPHA6 = details: n = 1
EPHA7 = details: concentration: 1 μM, replicates: in singlicate; n = 1
EPHA8 = details: concentration: 1 μM, replicates: in singlicate; n = 1
EPHB1 = details: concentration: 1 μM, replicates: in singlicate; n = 1
EPHB2 = details: concentration: 1 μM, replicates: in singlicate; n = 1
EPHB3 = details: concentration: 1 μM, replicates: in singlicate; n = 1
EPHB4 = details: concentration: 1 μM, replicates: in singlicate; n = 1
EPHB6 = details: concentration: 1 μM, replicates: in singlicate; n = 1
ERBB2 = details: concentration: 1 μM, replicates: in singlicate; n = 1
ERBB3 = details: concentration: 1 μM, replicates: in singlicate; n = 1
ERBB4 = details: concentration: 1 μM, replicates: in singlicate; n = 1
ERK1 = test system: T1, ERK1; details: concentration: 1 μM, replicates: in singlicate; n = 1
T1 construct: gene MAPK3

ERK2 = test system: T2, ERK2; details: concentration: 1 μM, replicates: in singlicate; n = 1
T2 construct: gene MAPK1

ERK3 = test system: T3, ERK3; details: concentration: 1 μM, replicates: in singlicate; n = 1
T3 construct: gene MAPK6

ERK4 = test system: T4, ERK4; details: concentration: 1 μM, replicates: in singlicate; n = 1
T4 construct: gene MAPK4

ERK5 = test system: T5, ERK5; details: concentration: 1 μM, replicates: in singlicate; n = 1
T5 construct: gene MAPK7

[1] = concentration: 1 μM, replicates: in singlicate
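Further: KINOMEscan kinase panel screen.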

COc1cccc(CNC(=O)NC2CCN(c3ccnc(Nc4ccc(F)cc4)n3)C2)c1 (stereo not shown) [GSK1379723]
%Inh (EPHA2): 2%
%Inh (EPHA3): 0%
%Inh (EPHA4): 0%
%Inh (EPHA5): 0%
%Inh (EPHA6; [1]): 0%
%Inh (EPHA7): 1%
%Inh (EPHA8): 15%
%Inh (EPHB1): 0%
%Inh (EPHB2): 0%
%Inh (EPHB3): 5%
%Inh (EPHB4): 2%
%Inh (EPHB6): 15%
%Inh (ERBB2): 2%
%Inh (ERBB3): 0%
%Inh (ERBB4): 22%
%Inh (ERK1): 0%
%Inh (ERK2): 0%
%Inh (ERK3): 10%
%Inh (ERK4): 0%
%Inh (ERK5): 0%

CS(=O)(=O)Cc1ccc(Nc2nccc(-c3c(-c4cccc(NC(=O)C5CCCCC5)c4)nn4ncccc34)n2)cc1 [GSK350559]
%Inh (EPHA2): 51%
%Inh (EPHA3): 16%
%Inh (EPHA4): 14%
%Inh (EPHA5): 0%
%Inh (EPHA6; 1 µM): 2%
%Inh (EPHA7): 15%
%Inh (EPHA8): 15%
%Inh (EPHB1): 2%
%Inh (EPHB2): 3%
%Inh (EPHB3): 5%
%Inh (EPHB4): 0%
%Inh (EPHB6): 42%
%Inh (ERBB2): 25%
%Inh (ERBB3): 22%
%Inh (ERBB4): 74%
%Inh (ERK1): 2%
%Inh (ERK2): 0%
%Inh (ERK3): 0%
%Inh (ERK4): 3%
%Inh (ERK5): 0%

O=C(Nc1n[nH]c2nc(-c3cccs3)c(Br)cc12)C1CC1 [SB-735297]
%Inh (EPHA2): 0%
%Inh (EPHA3): 0%
%Inh (EPHA4): 1%
%Inh (EPHA5): 0%
%Inh (EPHA6; [1]): 17%
%Inh (EPHA7): 0%
%Inh (EPHA8): 8%
%Inh (EPHB1): 0%
%Inh (EPHB2): 0%
%Inh (EPHB3): 0%
%Inh (EPHB4): 0%
%Inh (EPHB6): 39%
%Inh (ERBB2): 0%
%Inh (ERBB3): 0%
%Inh (ERBB4): 0%
%Inh (ERK1): 0%
%Inh (ERK2): 0%
%Inh (ERK3): 0%
%Inh (ERK4): 0%
%Inh (ERK5): 0%

Nc1ncnc2occ(-c3ccc4c(c3)CCN4C(=O)Cc3cc(F)ccc3F)c12 [GSK2645446]
%Inh (EPHA2): 0%
%Inh (EPHA3): 12%
%Inh (EPHA4): 0%
%Inh (EPHA5): 0%
%Inh (EPHA6; [1]): 0%
%Inh (EPHA7): 0%
%Inh (EPHA8): 0%
%Inh (EPHB1): 0%
%Inh (EPHB2): 6%
%Inh (EPHB3): 0%
%Inh (EPHB4): 6%
%Inh (EPHB6): 87%
%Inh (ERBB2): 30%
%Inh (ERBB3): 11%
%Inh (ERBB4): 0%
%Inh (ERK1): 0%
%Inh (ERK2): 0%
%Inh (ERK3): 21%
%Inh (ERK4): 0%
%Inh (ERK5): 0%

CC(=O)c1cccc(NC(=O)NC2CCN(c3ccnc(Nc4ccc(F)cc4)n3)C2)c1 (stereo not shown) [GSK1379710]
%Inh (EPHA2): 0%
%Inh (EPHA3): 19%
%Inh (EPHA4): 6%
%Inh (EPHA5): 0%
%Inh (EPHA6; [1]): 7%
%Inh (EPHA7): 6%
%Inh (EPHA8): 14%
%Inh (EPHB1): 8%
%Inh (EPHB2): 11%
%Inh (EPHB3): 7%
%Inh (EPHB4): 4%
%Inh (EPHB6): 19%
%Inh (ERBB2): 15%
%Inh (ERBB3): 8%
%Inh (ERBB4): 6%
%Inh (ERK1): 0%
%Inh (ERK2): 0%
%Inh (ERK3): 0%
%Inh (ERK4): 30%
%Inh (ERK5): 12%
